# Reference: the supplement of paper PMC6555819
# Legend:
# Experiment in all cases: PBM binding z-score (relative to random genomic background probes); higher = stronger binding; sequences stand for … in GC…GCGATTGACAGCGTAGAATGAAGG
# [1] = test system: RARb homodimer (NR concentration 270 nM)
# Method in brief: (§1)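 Binding z-scores were set against random background probes. The data came from custom Agilent 4×180K protein-binding microarrays carrying double-stranded probes with 34-nt variable regions, incubated 1 h with ligand-free nuclear receptor dimers. Partner-specific antibodies detected binding, and scanned fluorescence was regression-normalized.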
# [2] = test system: RARg:RXRa (NR concentration 270 nM, RXRa partner concentration 90 nM)
# Method in brief: as §1
# [3] = test system: RARg homodimer (NR concentration 270 nM)
# Method in brief: as §1
# [4] = test system: RXRa DBDmut IVT, anti-RXR (DBD mutation: RXRa K156A/R161A, NR concentration 90 nM)
# Method in brief: as §1
# [5] = test system: RXRa homodimer (NR concentration 180 nM)
# Method in brief: as §1
# [6] = test system: THRa:RXRa (NR concentration 90 nM, RXRa partner concentration 90 nM)
# Method in brief: as §1
# [7] = test system: THRa homodimer (NR concentration 90 nM)
# Method in brief: as §1
# [8] = test system: VDR homodimer (NR concentration 270 nM)
# Method in brief: as §1
Sequence,PBM binding z-score [1],PBM binding z-score [2],PBM binding z-score [3],PBM binding z-score [4],PBM binding z-score [5],PBM binding z-score [6],PBM binding z-score [7],PBM binding z-score [8]
GGAACGAGGGCAAGTTGGTAGCAGAGTTTGATGG,1.6,1.27,2.08,2.05,0.826,1.41,0.26,1.91
TCTAATTGGTCAAAGGTCACACACTCGAAATGCG,4.96,7.28,6.41,2.51,8.16,4.13,2.44,3.16
GCGACTGGGGCAAACCAGGTTACCATAAGGTTGG,1.29,0.596,0.516,-0.486,0.616,3.93,0.684,-0.202
CCGAGTAGGTTATGGGGCCTTCAGGCAACGGTGA,0.593,0.0658,0.0449,-0.932,0.358,0.547,0.292,0.0348
CGTCCAAGGTCAAGGTCAGTAAAAGAGACTCGAA,4.79,6.66,7.87,3.57,6.53,4,3.52,3.34
AGAACGAGGGCACACTGAGTTGATAGCAGAGTAG,1.02,1.64,1.91,2.1,1.24,1.72,0.167,1.78
CCGACTGGGGCGAAGGTTACCATACTCAGTACGA,0.751,0.697,0.405,-0.021,1.12,0.439,-0.242,-0.459
CCTGCTAAGTCATGGTCAGCTAATCTACAGTATG,0.142,0.135,0.315,0.518,0.0599,-0.13,-0.892,-0.337
ATCTCTAGGTAAAGATCAGTGAAAGATCGATAGA,-0.585,0.367,0.528,-0.253,0.257,0.044,-0.362,-0.142
CAAACTAGGTCAAGAGGTGAAAGTCCGCTTCCCG,4.18,5.62,5.36,1.5,4.52,3.58,1.67,0.973
ATCGAAAGGTCGACGAGGTGAATATACACCGTTT,2.97,4.55,3.93,1.7,4.64,4.06,1.54,1.84
CCTAGTTGGTAAAGGTCACACACGCTATAGGTAC,5.1,6.22,6.12,2.1,6.73,4.12,2.03,3.54
AGAACGAGGGCACGCTGAGGTGATAGCAGAGTAG,1.66,2.8,2.65,1.51,1.77,3.45,1.21,1.04
GCTAGCAGGCTATTTGGGTCACTCAATGACGGGC,1.63,0.682,0.795,-0.21,0.76,1.81,0.905,-0.158
TCGAGTAGGTTACCAATGGGGCATTCAGCTTTCT,0.636,1.2,0.445,0.401,0.5,0.261,-0.612,-0.59
ACTAGCAGGCCAGGGGTCACTCAAGATTAGTCCG,4.12,5.09,4.23,1.31,6.16,3.5,1.05,2.8
CCTAGCAGGCCAGGGTGACTCAAGCATTTCGCTT,0.018,-0.0591,-0.113,-0.702,-0.00102,0.244,-0.395,-0.814
CGTCCAAGGTCAGCAGATCAGTGAAAGCGACGTG,3.69,4.89,5.8,2.42,3.8,3.42,2.11,0.793
ATCTCTAGGTACCAAGTTCAGTGAAAGAGAGGAC,1.51,0.686,0.865,1.27,0.546,0.926,0.692,2.26
TCTTGTAGATCAACGGGAGGTTAAGAAAGATCGA,0.654,1.49,0.307,0.748,1.06,1.11,-0.165,-0.124
ATCTCTAGGTAACCAAATTCAGTGAATGCCGAAC,0.339,0.22,0.428,0.324,0.301,0.659,0.778,0.572
CAAGCTAGGTCACAGAGGTCAAAGTCCGTGCGTA,5.82,7.64,8.36,3.42,8.42,4.64,2.65,7.28
CGAACTAGGTCACGGACAGTGAATCTCCGCACGC,3.36,5.11,5.73,1.82,3.99,3.53,2.1,0.814
TAGCCTAGGTCTGATCGGGCCAGTATACGCTATA,-0.807,-0.244,-0.187,-1.28,-0.358,0.71,-0.845,-0.912
TCTTGTAGATCAAGCAGGTCAAGAAAGCCTGAGT,2.28,1.43,1.35,0.714,1.66,2.01,0.223,0.53
TCAGACAGGTGAAGGTAACTCAGGTACGCAGTCG,1,0.581,0.551,1.37,0.995,1.48,0.516,0.357
CGAACTAGTTCATTGACAGGACAGTGAATAGTAA,0.576,1.79,1.11,3,0.234,0.837,-0.237,2.01
CTACCAAGGTGAACAAGGTAGTTGATTACTATTC,0.762,0.87,0.957,0.172,0.815,1.75,0.665,-0.336
